PubChem BioAssay AID1159580 (chemical genetic matrix, 2015)
Out of some 5,500 compounds screened, about 2,000 (36%) were called active. About 18% were inconclusive and are not listed. No stated cut-off is given here; in the data, active means normalized growth mostly below about 0.91 (no sharp cut-off); inconclusive means no clear call, values can overlap the other calls; inactive means mostly above about 0.92. The list shows a part of the results.

Assay: chemical genetic growth profiling, strain panel (AID 1159580);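 further: tested at 20 µM; growth read once vehicle control cultures reached saturation at 30 °C; 1 = growth at the plate median or of vehicle wells; lower values mean less growth of the strain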
Conditions: growth OD
[1] = S. cerevisiae deletion strains, locus YDL101C, strain DUN1, hits give low values
[2] = S. cerevisiae deletion strains, locus YHR030C, strain SLT2, hits give low values
[3] = S. cerevisiae deletion strains, locus YAL013W, strain DEP1, hits give low values
[4] = S. cerevisiae deletion strains, locus YBR229C, strain ROT2, hits give low values
[5] = S. cerevisiae deletion strains, locus YCL061C, strain MRC1, hits give low values
[6] = S. cerevisiae deletion strains, locus YDR150W, strain NUM1, hits give low values
[7] = S. cerevisiae deletion strains, locus YEL061C, strain CIN8, hits give low values
[8] = S. cerevisiae deletion strains, locus YGR078C, strain PAC10, hits give low values
[9] = S. cerevisiae deletion strains, locus YHR087W, strain rtc3, hits give low values
[10] = S. cerevisiae deletion strains, locus YJR043C, strain POL32, hits give low values
[11] = S. cerevisiae deletion strains, locus YJR075W, strain HOC1, hits give low values
[12] = S. cerevisiae deletion strains, locus YKL190W, strain CNB1, hits give low values
[13] = S. cerevisiae deletion strains, locus YLR039C, strain RIC1, hits give low values
[14] = S. cerevisiae deletion strains, locus YLR058C, strain SHM2 (second series), hits give low values
[15] = S. cerevisiae deletion strains, locus YLR085C, strain ARP6, hits give low values
[16] = S. cerevisiae deletion strains, locus YLR262C, strain YPT6, hits give low values
[17] = S. cerevisiae deletion strains, locus YML094W, strain GIM5, hits give low values
[18] = S. cerevisiae deletion strains, locus YMR219W, strain ESC1, hits give low values
[19] = S. cerevisiae deletion strains, locus YMR263W, strain SAP30, hits give low values
[20] = S. cerevisiae deletion strains, locus YNL153C, strain GIM3, hits give low values
[21] = S. cerevisiae deletion strains, locus YNL298W, strain CLA4 (second series), hits give low values
[22] = S. cerevisiae deletion strains, locus YNL322C, strain KRE1, hits give low values
[23] = S. cerevisiae deletion strains, locus YNR030W, strain Alg12, hits give low values
[24] = S. cerevisiae deletion strains, locus YPL055C, strain LGE1, hits give low values
[25] = S. cerevisiae deletion strains, locus YPL241C, strain CIN2, hits give low values
[26] = S. cerevisiae deletion strains, locus YPR135W, strain CTF4, hits give low values
[27] = S. cerevisiae deletion strains, locus YOL006C, strain TOP1, hits give low values
[28] = S. cerevisiae strains, strain wild type, hits give low values
[29] = S. cerevisiae deletion strains, locus YDL134C, strain PPH21, hits give low values

Measured: normalized growth

Cc1ccc(NNC(=O)c2c(C)noc2C)cc1Cl
inactive: S. cerevisiae deletion strains, locus YAR019C, strain CDC15, hits give low values 0.977 | S. cerevisiae deletion strains, locus YBL105C, strain PKC1, hits give low values 0.972 | S. cerevisiae deletion strains, locus YBR135W, strain CKS1, hits give low values 0.982 | S. cerevisiae deletion strains, locus YBR136W, strain MEC1, hits give low values 0.975 | S. cerevisiae deletion strains, locus YBR160W, strain CDC28, hits give low values 0.982 | S. cerevisiae deletion strains, locus YDL017W, strain CDC7, hits give low values 0.979 | S. cerevisiae deletion strains, locus YDL028C, strain MPS1, hits give low values 0.986 | [1] 0.976 | S. cerevisiae deletion strains, locus YDL108W, strain KIN28, hits give low values 0.981 | S. cerevisiae deletion strains, locus YDL132W, strain cdc53, hits give low values 0.987 | S. cerevisiae deletion strains, locus YDL214C, strain PRR2, hits give low values 0.939 | S. cerevisiae deletion strains, locus YDR052C, strain DBF4, hits give low values 0.988 | S. cerevisiae deletion strains, locus YDR054C, strain cdc34, hits give low values 0.993 | S. cerevisiae deletion strains, locus YDR226W, strain ADK1, hits give low values 0.978 | S. cerevisiae deletion strains, locus YDR477W, strain SNF1, hits give low values 0.946 | S. cerevisiae deletion strains, locus YER123W, strain YCK3, hits give low values 0.857 | S. cerevisiae deletion strains, locus YER133W, strain GLC7, hits give low values 0.947 | S. cerevisiae deletion strains, locus YFL009W, strain cdc4, hits give low values 0.986 | S. cerevisiae deletion strains, locus YFL029C, strain CAK1, hits give low values 0.984 | S. cerevisiae deletion strains, locus YFR003C, strain YPI1, hits give low values 0.983 | S. cerevisiae deletion strains, locus YFR019W, strain FAB1, hits give low values 0.903 | S. cerevisiae deletion strains, locus YFR028C, strain CDC14, hits give low values 0.992 | S. cerevisiae deletion strains, locus YGR040W, strain KSS1, hits give low values 0.925 | S. cerevisiae deletion strains, locus YGR052W, strain FMP48, hits give low values 0.987 | S. cerevisiae deletion strains, locus YGR092W, strain DBF2, hits give low values 0.833 | [2] 0.865 | S. cerevisiae deletion strains, locus YHR079C, strain IRE1, hits give low values 0.964 | S. cerevisiae deletion strains, locus YHR082C, strain KSP1, hits give low values 1.02 | S. cerevisiae deletion strains, locus YHR205W, strain SCH9, hits give low values 0.926 | S. cerevisiae deletion strains, locus YIL147C, strain SLN1, hits give low values 0.983 | S. cerevisiae deletion strains, locus YJL095W, strain BCK1, hits give low values 0.929 | S. cerevisiae deletion strains, locus YJL128C, strain PBS2, hits give low values 0.979 | S. cerevisiae deletion strains, locus YJL157C, strain FAR1, hits give low values 0.923 | S. cerevisiae deletion strains, locus YJR016C, strain ILV3, hits give low values 0.981 | S. cerevisiae deletion strains, locus YJR066W, strain TOR1 (second series), hits give low values 0.909 | S. cerevisiae deletion strains, locus YJR066W, strain TOR1, hits give low values 0.983 | S. cerevisiae deletion strains, locus YKL048C, strain ELM1, hits give low values 0.916 | S. cerevisiae deletion strains, locus YKL067W, strain YNK1, hits give low values 0.935 | S. cerevisiae deletion strains, locus YKL101W, strain HSL1, hits give low values 0.943 | S. cerevisiae deletion strains, locus YKL193C, strain SDS22, hits give low values 0.985 | S. cerevisiae deletion strains, locus YKL203C, strain TOR2, hits give low values 1 | S. cerevisiae deletion strains, locus YLR113W, strain HOG1, hits give low values 0.868 | S. cerevisiae deletion strains, locus YLR133W, strain CKI1, hits give low values 0.943 | S. cerevisiae deletion strains, locus YLR403W, strain SFP1, hits give low values 0.92 | S. cerevisiae deletion strains, locus YML070W, strain DAK1, hits give low values 0.906 | S. cerevisiae deletion strains, locus YMR001C, strain CDC5, hits give low values 0.984 | S. cerevisiae deletion strains, locus YMR205C, strain PFK2 (second series), hits give low values 0.955 | S. cerevisiae deletion strains, locus YMR277W, strain FCP1, hits give low values 0.986 | S. cerevisiae deletion strains, locus YNL006W, strain LST8, hits give low values 0.99 | S. cerevisiae deletion strains, locus YNL020C, strain ARK1, hits give low values 0.948 | S. cerevisiae deletion strains, locus YNL161W, strain CBK1, hits give low values 0.98 | S. cerevisiae deletion strains, locus YNL183C, strain NPR1, hits give low values 0.98 | S. cerevisiae deletion strains, locus YNL207W, strain RIO2, hits give low values 0.992 | S. cerevisiae deletion strains, locus YNL222W, strain SSU72, hits give low values 0.982 | S. cerevisiae deletion strains, locus YNL307C, strain MCK1 (second series), hits give low values 0.881 | S. cerevisiae deletion strains, locus YOL078W, strain AVO1, hits give low values 0.98 | S. cerevisiae deletion strains, locus YOL136C, strain PFK27, hits give low values 0.922 | S. cerevisiae deletion strains, locus YOR061W, strain CKA2, hits give low values 0.917 | S. cerevisiae deletion strains, locus YOR119C, strain RIO1, hits give low values 0.976 | S. cerevisiae deletion strains, locus YOR231W, strain MKK1, hits give low values 0.917 | S. cerevisiae deletion strains, locus YOR329C, strain SCD5, hits give low values 0.986 | S. cerevisiae deletion strains, locus YPL031C, strain PHO85, hits give low values 0.944 | S. cerevisiae deletion strains, locus YPL153C, strain RAD53, hits give low values 0.922 | S. cerevisiae deletion strains, locus YPL204W, strain HRR25, hits give low values 0.956 | S. cerevisiae deletion strains, locus YPL209C, strain IPL1, hits give low values 0.973 | S. cerevisiae deletion strains, locus YPL256C, strain CLN2, hits give low values 0.903 | S. cerevisiae deletion strains, locus YPR025C, strain CCL1, hits give low values 0.981 | S. cerevisiae deletion strains, locus YPR106W, strain ISR1, hits give low values 0.981 | S. cerevisiae deletion strains, locus YPR111W, strain DBF20, hits give low values 0.961 | S. cerevisiae deletion strains, strain NNK1, hits give low values 0.975 | S. cerevisiae deletion strains, strain TSCII, hits give low values 0.98

Cc1onc(-c2c(Cl)cccc2Cl)c1C(=O)OCC(F)(F)F
inactive: [3] 1.01 | [4] 1.01 | [5] 1.02 | [1] 0.984 | [6] 0.982 | [7] 1 | [8] 0.99 | [2] 1.05 | [9] 0.986 | [10] 0.99 | [11] 1 | [12] 1 | [13] 0.955 | [14] 1.01 | [15] 0.971 | [16] 0.942 | [17] 1.01 | [18] 0.997 | [19] 1 | [20] 1.02 | [21] 1.02 | [22] 1 | [23] 0.985 | [24] 1.01 | [25] 1.04 | [26] 0.989

Cc1onc(-c2c(Cl)cccc2Cl)c1C(=O)Oc1ccc(Cl)c(Cl)c1
inactive: [3] 1.01 | [4] 0.995 | [1] 0.996 | [6] 1.01 | [7] 1.01 | [8] 1.03 | [2] 1.21 | [9] 1.06 | [10] 0.998 | [11] 0.99 | [13] 1.19 | [14] 0.986 | [15] 0.991 | [16] 1.16 | [17] 0.998 | [18] 0.992 | [19] 1.01 | S. cerevisiae deletion strains, locus YNL128W, strain TEP1, hits give low values 1 | [20] 1.03 | [21] 1.01 | [22] 1.01 | [23] 0.987 | [27] 1.07 | [24] 1 | [25] 0.973 | [26] 1.14 | [28] 1.01

Cc1onc(-c2c(F)cccc2Cl)c1C(=O)Oc1ccccc1
inactive: [3] 0.964 | [4] 0.962 | [5] 0.963 | [1] 0.938 | [29] 0.993 | [6] 0.943 | [8] 0.945 | [2] 0.727 | [9] 0.948 | [10] 0.951 | [11] 0.939 | [13] 0.857 | [14] 0.973 | [15] 0.838 | [16] 0.839 | [17] 0.978 | [18] 0.966 | [19] 0.979 | S. cerevisiae deletion strains, locus YMR307W, strain GAS1, hits give low values 0.705 | [20] 0.984 | [21] 0.98 | [22] 0.973 | [23] 0.989 | [24] 0.97 | [25] 0.994 | [26] 0.948 | [28] 0.935
active: [7] 0.908

Cc1onc(-c2ccccc2)c1NC(=O)Nc1c(Cl)cccc1Cl
inactive: [3] 0.995 | [4] 0.983 | [5] 0.963 | [1] 0.988 | [29] 0.996 | [6] 0.973 | [7] 0.991 | [8] 1 | S. cerevisiae deletion strains, locus YGR229C, strain SMI1, hits give low values 0.996 | [2] 0.811 | [9] 0.975 | [10] 0.969 | [11] 0.975 | [12] 1 | [14] 0.988 | [15] 0.946 | [17] 0.949 | [18] 0.991 | [19] 0.999 | [20] 1.01 | [21] 0.974 | [22] 0.976 | [23] 0.983 | [27] 0.803 | [24] 0.997 | [25] 0.941 | [26] 0.933
active: [13] 0.668 | [16] 0.572
